Sampled rows, rich in hits. Any-hit rate of the full collection: about 3.6%.
ClpP mod – qHTS Assay for Activators of ClpP. Potency, µM (titrated, usually from 57.5 µM), inactives show at the highest dose activity change, negative = active. purified B. subtilis ClpP, FRET peptide cleavage, 20 min. 1.9% of 340,000 active. ATP-dependent Clp protease proteolytic subunit (Bacillus subtilis (strain 168)), P80244; active = well fitted falling curve with a large enough effect; inconclusive = small, poorly fitted or top-dose-only effect; inactive = no such curve, though single readings can be large or run the other way; note: the source files actives as falling curves though it sought activators and does not explain the sign; nearly all actives have a fitted effect of over 65% in size
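Buffer: 100 mM Tris/HCl pH8, 100 mM KCl, 0.05% low protease BSA, 2.5% glycerol, 0.01% Tween-20. ClpP 10 microg/mL final; 20 min RT; delta FRET normalized to ADEP and DMSO controls.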
Mm-Cpn inhibitor – inhibitors of Methanococcus maripaludis chaperonin TRiC (MmCpn); purified Mm-Cpn ATPase, ADP Transcreener TR-FRET; Potency, µM (doses to about 76.9 µM), for inactives: top-dose activity, negative = inhibition, actives largely listed as inhibitors; 0.031% of 330,000 active; AID 504842; note: % is set by controls: 0 for no effect and ±100 for the full control effect; nearly all actives have a fitted effect of over 80% in size
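Purified archaeal Mm-CPN (25nM final) preincubated 10 min at 37degC with compound, then 10uM ATP for 30 min at 37degC; ADP measured by HTRF Transcreener TR-FRET; buffer 30 mM TRIS pH 7.4, 100mM KCl, 5mM MgCl2, 1mM DTT.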
FUS yeast rescue – suppressors of FUS proteinopathy in yeast | S. cerevisiae FUS-expressing, growth rescue, OD600, 24 h | Potency, µM (titrated, usually from 76.6 µM), usual class: activators | 0.24% of 390,000 active;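 note: plate controls were DMSO vehicle for no effect and reference control for full effect; nearly all actives have a fitted effect of over 55% in size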
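Quantitative HTS measuring growth restoration of FUS-toxic yeast. Galactose-induced cells (OD 0.005) were exposed 24hr at 30C to compounds at several concentrations, then absorbance at 600 nm was recorded.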
Abeta yeast res – restores growth of yeast expressing A-beta42 peptide | yeast expressing A-beta42, growth rescue, OD600, 48 h; response scale: 0% DMSO, 100% iron-clioquinol control | Potency, µM (top dose mostly 46.1 µM), most hits filed as activators | 0.063% of 410,000 active; note: nearly all actives have a fitted effect of over 55% in size
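Yeast A-beta toxicity model in growth medium with pinned compounds, 48 h at 30 C; growth read as absorbance at 600 nm. Normalized to FeCl3/clioquinol equimolar mix (positive) and DMSO (negative).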
aSyn rescue – inhibitors of alpha-synuclein toxicity in yeast; Yeast expressing alpha-synuclein, growth rescue, BacTiter-Glo, 24 h; Potency, µM (series often up to 46.1 µM), inactives show top-dose growth rescue (activation), most hits filed as activators; 0.14% of 370,000 active; AID 652106; note: % of control where 0% means no effect; nearly all actives have a fitted effect of over 65% in size
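Rescue of yeast growth: cells expressing toxic alpha-synuclein, induced in galactose at OD600 0.02, incubated with compound 24 h at 30 C. ATP luminescence quantified growth; inhibitors of toxicity appear as activators.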
TDP43 rescue – TDP-43 toxicity inhibition in yeast. TDP-43 expressing yeast growth rescue, BacTiter-Glo, 24 h. Potency, µM (titrated, usually from 46.1 µM), for inactives: at the highest dose growth rescue (activation), most hits filed as activators. 1.8% of 410,000 active. AID 652104; note: % of control where 0% means no effect; nearly all actives have a fitted effect of over 50% in size
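Yeast cells expressing TDP-43 under galactose induction are exposed to compounds for 24 hr at 30 deg C. BacTiter-Glo luminescence measures growth, so protective compounds score as activators.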
Starred values were filed as active, the others as inactive; i = inactive; u = inconclusive; x = no result shown; [ ] = another dose, or the depositor's remark. Unless noted, calls come from the whole dose curve; as a rule, active = well fitted curve in the direction sought with a large enough effect; inconclusive = small, poorly fitted or top-dose-only effect, or another doubt; inactive = no such curve, though single readings can be large; an effect the other way counts as inactive or inconclusive. Potency is the fitted concentration of half-maximal effect.

SMILES	ClpP mod	Mm-Cpn inhibitor	FUS yeast rescue	Abeta yeast res	aSyn rescue	TDP43 rescue
Cc1ccc2c(c1)N(CCCC(=O)NCc1cccs1)C(=O)CO2	x	x	i	x	x	x
COc1cc(-c2cc(-c3nnco3)c3ccccc3n2)cc(OC)c1OC	12.6µM*	-1.5%	i	i	6.0%	22.6%[9.22 µM]
CCn1c(COc2ccc(C)cc2)nc2ccccc21	u	-1.8%	i	i	5.6%	11.2µM*
COc1ccc2oc(C(=O)N3CCN(S(=O)(=O)c4ccc(F)cc4)CC3)c(C)c2c1	x	-3.5%	i	i	1.9%	u
COc1ccc(S(=O)(=O)N2CCCC2C(=O)Nc2nnc(-c3cccnc3)s2)cc1 (stereo not given)	28.2µM*	-0.3%	i	i	-35.0%	-16.3%
COc1ccc(CCNC(=O)c2cc(Sc3cccc(Cl)c3)nc3ccccc23)cc1OC	-16.4%	x	i	i	x	0.0%
CCOc1ccc(C(=O)NCCn2cc(SCC(=O)Nc3ccc4c(c3)OCCO4)c3ccccc32)cc1	-0.1%	x	i	i	x	12.3%
COc1cccc(C(=O)Nc2ccc(-c3nc4ccccc4o3)c(O)c2)c1	28.2µM*	u	i	i	-21.5%	0.1%
CCOC(=O)c1ccc(-c2cccc(-c3cc(=O)oc4cc(OC)cc(OC)c34)c2)cc1	20µM*	-0.3%	i	i	-6.6%	-2.9%
COc1ccc(Cl)cc1NC(=S)NCCc1ccc(F)cc1	-0.1%	-2.1%	i	u	-13.0%	31.6µM*
CCOC(=O)c1oc2cc(O)cc(C)c2c1C	12.6µM*	x	x	i	-7.1%	u
COCCCNC(=O)c1oc2c(c1C)-c1nn(Cc3ccc(Cl)cc3)cc1CC2	31.6µM*	x	u	i	x	21.2%
CC1(C)Cc2c(cnn2-c2ccccc2)-c2c1c1ccccc1n2CC(O)CCl (stereo not given)	22.4µM*	-8.1%	u	i	15.2%	6.0%
Nn1c(SCc2cccc(C(F)(F)F)c2)nnc1-c1ccco1	-1.2%	-0.1%	i	i	6.9%	18.7%
Cc1ccc(Cn2ccnc2SCC(=O)Nc2ccccc2C(F)(F)F)cc1	0.3%	x	i	u	x	40.7%
O=C1c2ccccc2NC(c2cccnc2)N1c1ccccc1F (stereo not given)	11.2µM*	-1.0%	x	i	-12.5%	-0.5%
Cc1cc(C)cc(NC(=O)CCCN2C(=O)COc3ccc(C)cc32)c1	-3.3%	x	i	i	x	16.7%
CCOc1nc(NC2CCCC2)nc(N2CCC(C)CC2)n1	-1.2%	-0.8%	i	u	-15.4%	17.8µM*
CC(C)N1CCCCC(NC(=O)c2ccc(Cl)cc2Cl)C1=O (stereo not given)	x	x	i	x	x	x
Cc1ccc(S(=O)(=O)N(CC(=O)Nc2ccc(F)cc2F)Cc2ccc(F)cc2)cc1	-4.8%	x	i	i	x	-1.2%
c1ccc(Oc2ccc(-c3ccnc4nc(N5CCN(c6ccccc6)CC5)nn34)cc2)cc1	-9.7%	2.1%	i	i	x	u
CC(=O)N1c2ccccc2C(=O)OC1c1cccnc1 (stereo not given)	28.2µM*	-0.5%	i	i	-1.0%	-21.6%
O=C(COC(=O)Cc1ccc(Cl)cc1Cl)Nc1ccc(OC(F)F)cc1	0.8%	-0.5%	x	i	12.7%	3.1%
COc1ccc(CCNS(=O)(=O)c2ccc(Br)s2)cc1	-0.4%	0.3%	i	i	0.5%	11.2µM*
CCOC(=O)C1=C(CN2CCN(c3cc(C)ccc3C)CC2)NC(=O)NC1c1ccc(Cl)cc1 (stereo not given)	-1.3%	x	i	i	x	2.1%
SMILES	ClpP mod	Mm-Cpn inhibitor	FUS yeast rescue	Abeta yeast res	aSyn rescue	TDP43 rescue
Cc1sc(NC(=O)c2ccco2)c(C(c2ccccc2)N2CCC(C)CC2)c1C (stereo not given)	28.2µM*	-0.4%	i	i	-4.6%	-10.3%
Cc1nc(-c2cccnc2)sc1C(=O)Nc1cccc(C(F)(F)F)c1	0.1%	-2.7%	i	i	-9.2%	12.6µM*
Cc1ccccc1Nc1nc(N)nc(CSc2ccc(F)cc2)n1	0.7%	4.0%	i	i	2.4%	25.1µM*
CN(C)c1ccc(CNC(=O)C2CCN(Cc3cc4ccccc4n3Cc3ccccc3)CC2)cc1	-24.9%	x	i	i	x	1.9%[9.22 µM]
COc1ccc(S(=O)(=O)Cc2ccc(C(=O)N3CCN(c4cc(C)ccc4C)CC3)o2)cc1	-3.9%	2.4%	u	i	0.1%	u
COC1=C(Br)C(=O)c2ncccc2C1=O	-0.9%	x	x	i	15.8µM*	27.9%
O=c1c2ccccc2nc2n1CCc1c-2[nH]c2ccccc12	3.7%	1.7%	i	i	-4.9%	u
O=C(NCCc1csc(-c2cccc(F)c2)n1)c1ccccc1C(F)(F)F	-19.3%	x	i	i	x	17.8µM*
Cc1cc(C)c2ccc(/C=N/O)nc2c1O	-1.5%	2.2%	i	u	12.6µM*	21.0%
O=C(CSc1nnc(NC(=O)c2ccc3c(c2)OCO3)s1)NCc1ccco1	4.47µM*	-15.8%	i	i	-2.5%	-13.5%
Fc1cccc2sc(Nc3nc4cc5c(cc4s3)OCCO5)nc12	288.3%	0.5%	i	i	0.1%	-5.0%
Cc1ccc(NC(=O)COc2ccccc2)cc1Cl	x	-4.6%	i	i	-5.8%	u
CC(=O)N1CCc2c(sc3c2c(=O)n(-c2cccc(Cl)c2)c(=O)n3Cc2ccc(F)cc2Cl)C1	-1.9%	x	i	i	x	11.2µM*
COC(=O)c1[nH]c2ccc(C)cc2c1NC(=O)CN1CCN(Cc2ccccc2)CC1	14.1µM*	1.2%	i	i	-4.4%	-9.5%
CC1(C(=O)c2ccccc2)C2c3c(ccc4ccccc34)OC(=O)C21C(=O)N1CCOCC1 (stereo not given)	0.5%	-0.4%	i	u	6.6%	17.8µM*
COc1ccc(Nc2nc(N)nc(CSc3nnc(C)s3)n2)cc1	-1.1%	-15.3%	i	i	1.7%	-16.5%
CCOc1ccc(NC(=O)CN(c2ccc(CC)cc2)S(=O)(=O)c2c(C)noc2C)cc1	0.3%	x	i	i	x	13.8%
Cc1ccc(C)c(CN2C(=O)c3ccccc3S(=O)(=O)c3ccc(C(=O)N4CCOCC4)cc32)c1	-0.3%	x	28.2µM*	i	x	8.8%
CCCC1CCC2(CC1)CCC2OC(=S)Nc1ccccc1Br (stereo not given)	x	x	i	x	x	x
Cc1ccc(CNC(=O)c2ccc(N3Cc4ccccc4Oc4ncccc43)s2)cc1	u	x	i	i	x	20.0%
Cc1nc(SCC(=O)N(C)Cc2ccco2)c2c(C)c(C)sc2n1	-10.5%	-2.8%	i	i	4.1%	22.4µM*
Cc1ccc(Nc2ncc(C(=O)N3CCN(c4cccc(Cl)c4)CC3)c3ccccc23)cc1Cl	4.1%	x	u	i	x	15.8µM*
Cc1c(C(=O)Nc2cccnc2)oc2ccc(Br)cc12	-3.6%	0.4%	i	i	-11.3%	8.91µM*
Cc1cc(C)c2cc(C#N)c(N3CCCN(C(=S)NCCCN(C)C)CC3)nc2c1	x	-2.6%	i	i	4.9%	-10.2%

Assay outcomes as filed in PubChem.
